This note sets out measurements from ChEMBL document CHEMBL2218924, “A broad activity screen in support of a chemogenomic map for kinase signalling research and drug discovery” (Biochem J, 2013).

The target in test [1] is Vascular endothelial growth factor receptor 3 (Homo sapiens) (UniProt P35916). The following applies: at 10 µM.
The target of test [2] is Macrophage colony-stimulating factor 1 receptor (Homo sapiens) (UniProt P07333). The following applies: at 1 µM.
Test [3] shares this target. The following applies: at 10 µM.
Test [4] has as its target Tyrosine-protein kinase Fyn (Homo sapiens) (UniProt P06241). The conditions noted are these: at 1 µM.
Test [5] shares this target. The following applies: at 10 µM.
Test [6] has as its target T1, Mitogen-activated protein kinase kinase kinase kinase 2 (Homo sapiens) (UniProt Q12851).
T1 sequence (whole entry): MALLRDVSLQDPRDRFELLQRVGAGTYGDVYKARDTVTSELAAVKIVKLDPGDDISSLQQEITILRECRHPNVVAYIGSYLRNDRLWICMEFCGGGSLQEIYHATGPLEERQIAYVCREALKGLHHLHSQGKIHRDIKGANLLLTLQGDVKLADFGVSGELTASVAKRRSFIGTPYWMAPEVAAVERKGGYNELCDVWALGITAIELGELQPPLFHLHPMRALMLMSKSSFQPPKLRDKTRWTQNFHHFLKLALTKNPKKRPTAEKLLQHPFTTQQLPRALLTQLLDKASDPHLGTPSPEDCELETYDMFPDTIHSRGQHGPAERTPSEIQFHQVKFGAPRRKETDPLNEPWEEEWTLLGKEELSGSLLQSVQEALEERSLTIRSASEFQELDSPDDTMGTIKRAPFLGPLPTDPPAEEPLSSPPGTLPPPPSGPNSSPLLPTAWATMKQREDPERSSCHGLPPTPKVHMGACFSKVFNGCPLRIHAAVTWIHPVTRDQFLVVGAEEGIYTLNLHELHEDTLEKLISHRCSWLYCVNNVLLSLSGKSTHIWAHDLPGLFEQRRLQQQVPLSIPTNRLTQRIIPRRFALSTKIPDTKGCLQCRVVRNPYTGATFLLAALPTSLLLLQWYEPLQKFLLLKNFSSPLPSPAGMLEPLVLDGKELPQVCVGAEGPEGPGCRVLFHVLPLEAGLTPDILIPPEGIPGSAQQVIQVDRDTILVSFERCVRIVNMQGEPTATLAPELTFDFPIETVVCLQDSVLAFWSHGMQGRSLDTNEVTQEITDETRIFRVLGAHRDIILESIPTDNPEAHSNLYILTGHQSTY
The following applies: at 1 µM.

Test [7] addresses T1, Mitogen-activated protein kinase kinase kinase kinase 2 (Homo sapiens). The following applies: at 10 µM.
In test [8] the target is G protein-coupled receptor kinase 5 (Homo sapiens) (UniProt P34947). The following applies: at 10 µM.
Sequence of G protein-coupled receptor kinase 5 (Homo sapiens) (P34947 whole entry, looked up): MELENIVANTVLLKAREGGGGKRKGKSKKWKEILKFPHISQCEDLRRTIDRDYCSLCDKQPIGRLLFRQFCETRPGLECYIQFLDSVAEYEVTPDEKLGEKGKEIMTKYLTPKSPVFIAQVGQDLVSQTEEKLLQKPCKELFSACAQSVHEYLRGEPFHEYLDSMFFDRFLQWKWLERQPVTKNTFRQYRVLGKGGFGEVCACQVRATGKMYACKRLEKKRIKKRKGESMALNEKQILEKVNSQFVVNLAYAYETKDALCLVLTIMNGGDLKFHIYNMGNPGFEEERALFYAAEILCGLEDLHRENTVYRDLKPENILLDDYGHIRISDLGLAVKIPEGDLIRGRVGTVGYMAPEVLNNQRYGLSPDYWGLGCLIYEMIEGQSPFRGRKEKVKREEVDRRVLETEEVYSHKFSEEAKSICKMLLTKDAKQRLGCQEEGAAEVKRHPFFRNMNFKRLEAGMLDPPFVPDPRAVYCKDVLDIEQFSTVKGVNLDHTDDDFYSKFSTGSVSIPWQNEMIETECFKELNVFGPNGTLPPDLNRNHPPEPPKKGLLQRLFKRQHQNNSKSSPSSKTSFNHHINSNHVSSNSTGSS
The target in test [9] is G protein-coupled receptor kinase 6 (Homo sapiens) (UniProt P43250). The conditions noted are these: at 10 µM.
Sequence of G protein-coupled receptor kinase 6 (Homo sapiens) (P43250 whole entry, looked up): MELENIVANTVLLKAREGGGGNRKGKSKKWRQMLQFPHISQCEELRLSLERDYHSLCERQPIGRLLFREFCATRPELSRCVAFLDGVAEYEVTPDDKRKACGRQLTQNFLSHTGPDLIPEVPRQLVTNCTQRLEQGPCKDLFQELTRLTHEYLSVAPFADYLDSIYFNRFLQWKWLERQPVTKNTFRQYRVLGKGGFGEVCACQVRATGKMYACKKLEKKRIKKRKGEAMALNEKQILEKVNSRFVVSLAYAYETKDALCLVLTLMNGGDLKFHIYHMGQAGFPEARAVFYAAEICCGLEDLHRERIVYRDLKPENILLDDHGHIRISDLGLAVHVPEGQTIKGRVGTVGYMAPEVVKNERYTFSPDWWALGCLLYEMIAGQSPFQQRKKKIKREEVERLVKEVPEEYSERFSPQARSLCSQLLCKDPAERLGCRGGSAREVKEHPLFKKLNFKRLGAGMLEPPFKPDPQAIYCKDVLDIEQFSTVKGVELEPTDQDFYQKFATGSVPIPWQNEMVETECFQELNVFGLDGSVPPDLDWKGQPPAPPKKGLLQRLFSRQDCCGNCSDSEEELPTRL
In test [10] the target is T2, Rhodopsin kinase GRK7 (Homo sapiens) (UniProt Q8WTQ7).
T2 sequence (whole entry): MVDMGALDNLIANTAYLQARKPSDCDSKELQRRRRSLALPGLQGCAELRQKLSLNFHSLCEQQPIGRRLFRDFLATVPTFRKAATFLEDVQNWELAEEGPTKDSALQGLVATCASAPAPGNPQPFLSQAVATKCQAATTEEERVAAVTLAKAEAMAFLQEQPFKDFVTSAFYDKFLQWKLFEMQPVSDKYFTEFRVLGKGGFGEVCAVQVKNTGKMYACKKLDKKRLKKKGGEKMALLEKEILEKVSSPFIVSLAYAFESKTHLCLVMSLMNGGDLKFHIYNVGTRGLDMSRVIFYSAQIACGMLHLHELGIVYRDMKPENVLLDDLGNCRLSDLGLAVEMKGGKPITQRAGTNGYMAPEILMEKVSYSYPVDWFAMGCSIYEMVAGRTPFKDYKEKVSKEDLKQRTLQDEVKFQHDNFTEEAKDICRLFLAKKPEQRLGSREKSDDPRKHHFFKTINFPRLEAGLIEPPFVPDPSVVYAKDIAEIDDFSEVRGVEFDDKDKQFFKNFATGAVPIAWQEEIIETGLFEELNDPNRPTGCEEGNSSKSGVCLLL
The following applies: at 1 µM.

For test [11], the target named is T2, Rhodopsin kinase GRK7 (Homo sapiens). The conditions noted are these: at 10 µM.
The target of test [12] is Glycogen synthase kinase-3 alpha (Homo sapiens) (UniProt P49840). The conditions noted are these: at 1 µM.
Sequence of Glycogen synthase kinase-3 alpha (Homo sapiens) (P49840 2-483 limits assumed): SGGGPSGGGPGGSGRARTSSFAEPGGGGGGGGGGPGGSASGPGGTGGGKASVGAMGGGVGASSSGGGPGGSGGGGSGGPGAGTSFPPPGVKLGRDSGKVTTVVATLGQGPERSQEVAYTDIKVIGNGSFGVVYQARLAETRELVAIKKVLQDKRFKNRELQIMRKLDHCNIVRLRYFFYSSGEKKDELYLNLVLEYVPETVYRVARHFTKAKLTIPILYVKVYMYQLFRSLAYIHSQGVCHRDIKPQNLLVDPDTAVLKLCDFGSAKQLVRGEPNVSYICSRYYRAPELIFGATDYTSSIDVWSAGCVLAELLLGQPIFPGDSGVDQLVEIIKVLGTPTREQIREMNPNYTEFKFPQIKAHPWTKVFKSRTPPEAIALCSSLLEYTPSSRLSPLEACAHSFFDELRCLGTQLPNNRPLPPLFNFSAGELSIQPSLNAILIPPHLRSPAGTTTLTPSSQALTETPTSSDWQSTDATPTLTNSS
For test [13] the target is unchanged. The following applies: at 10 µM.
Test [14] has as its target Glycogen synthase kinase-3 beta (Homo sapiens) (UniProt P49841). The conditions noted are these: at 1 µM.
For test [15] the target is unchanged. The following applies: at 10 µM.
Test [16] concerns the target Homeodomain-interacting protein kinase 1 (Homo sapiens) (UniProt Q86Z02). The following applies: at 1 µM.
Test [17] has the same target. The conditions noted are these: at 10 µM.
Test [18] deals with Homeodomain-interacting protein kinase 2 (Homo sapiens) (UniProt Q9H2X6). The conditions noted are these: at 1 µM.
Test [19] has the same target. The conditions noted are these: at 10 µM.
The target of test [20] is Homeodomain-interacting protein kinase 3 (Homo sapiens) (UniProt Q9H422). The conditions noted are these: at 1 µM.

SMILES strings stand for the structures.

Sequence of Glycogen synthase kinase-3 beta (Homo sapiens) (P49841 whole entry, looked up): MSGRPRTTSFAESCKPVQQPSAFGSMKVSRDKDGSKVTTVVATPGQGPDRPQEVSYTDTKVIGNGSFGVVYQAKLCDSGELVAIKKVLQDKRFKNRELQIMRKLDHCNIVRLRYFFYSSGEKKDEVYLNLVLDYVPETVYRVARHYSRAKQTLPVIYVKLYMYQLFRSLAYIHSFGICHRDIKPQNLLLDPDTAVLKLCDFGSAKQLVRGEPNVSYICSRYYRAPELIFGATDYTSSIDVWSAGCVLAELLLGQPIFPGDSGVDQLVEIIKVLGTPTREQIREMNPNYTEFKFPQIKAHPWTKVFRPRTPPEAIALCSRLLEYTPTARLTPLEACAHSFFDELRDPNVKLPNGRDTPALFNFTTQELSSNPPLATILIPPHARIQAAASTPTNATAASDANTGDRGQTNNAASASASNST
Sequence of Macrophage colony-stimulating factor 1 receptor (Homo sapiens) (P07333 whole entry): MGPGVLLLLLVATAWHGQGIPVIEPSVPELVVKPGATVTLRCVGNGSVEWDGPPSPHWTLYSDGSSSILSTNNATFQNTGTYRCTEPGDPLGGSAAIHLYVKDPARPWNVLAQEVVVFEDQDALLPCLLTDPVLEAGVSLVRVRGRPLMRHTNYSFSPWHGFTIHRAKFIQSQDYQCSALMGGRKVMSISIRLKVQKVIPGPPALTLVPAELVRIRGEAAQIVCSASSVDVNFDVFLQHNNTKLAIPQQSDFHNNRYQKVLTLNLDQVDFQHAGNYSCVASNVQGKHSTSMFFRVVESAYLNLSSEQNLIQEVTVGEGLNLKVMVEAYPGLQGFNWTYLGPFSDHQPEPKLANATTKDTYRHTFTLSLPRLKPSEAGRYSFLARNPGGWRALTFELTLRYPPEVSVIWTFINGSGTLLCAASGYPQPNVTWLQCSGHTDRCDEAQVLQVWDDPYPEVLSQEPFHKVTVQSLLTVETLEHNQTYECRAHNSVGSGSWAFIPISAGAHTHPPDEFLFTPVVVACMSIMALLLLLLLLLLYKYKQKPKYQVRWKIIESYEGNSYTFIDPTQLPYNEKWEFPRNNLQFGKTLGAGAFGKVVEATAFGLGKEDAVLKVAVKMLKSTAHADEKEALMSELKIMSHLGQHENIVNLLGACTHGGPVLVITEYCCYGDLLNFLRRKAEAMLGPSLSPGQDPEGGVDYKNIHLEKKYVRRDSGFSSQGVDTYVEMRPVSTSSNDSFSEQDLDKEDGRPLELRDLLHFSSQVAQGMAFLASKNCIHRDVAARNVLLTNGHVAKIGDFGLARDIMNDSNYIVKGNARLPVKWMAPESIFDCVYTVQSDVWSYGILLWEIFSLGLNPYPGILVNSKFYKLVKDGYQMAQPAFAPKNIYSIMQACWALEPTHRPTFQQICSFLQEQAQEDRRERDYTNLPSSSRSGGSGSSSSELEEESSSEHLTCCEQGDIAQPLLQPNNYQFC
Sequence of Vascular endothelial growth factor receptor 3 (Homo sapiens) (P35916 whole entry): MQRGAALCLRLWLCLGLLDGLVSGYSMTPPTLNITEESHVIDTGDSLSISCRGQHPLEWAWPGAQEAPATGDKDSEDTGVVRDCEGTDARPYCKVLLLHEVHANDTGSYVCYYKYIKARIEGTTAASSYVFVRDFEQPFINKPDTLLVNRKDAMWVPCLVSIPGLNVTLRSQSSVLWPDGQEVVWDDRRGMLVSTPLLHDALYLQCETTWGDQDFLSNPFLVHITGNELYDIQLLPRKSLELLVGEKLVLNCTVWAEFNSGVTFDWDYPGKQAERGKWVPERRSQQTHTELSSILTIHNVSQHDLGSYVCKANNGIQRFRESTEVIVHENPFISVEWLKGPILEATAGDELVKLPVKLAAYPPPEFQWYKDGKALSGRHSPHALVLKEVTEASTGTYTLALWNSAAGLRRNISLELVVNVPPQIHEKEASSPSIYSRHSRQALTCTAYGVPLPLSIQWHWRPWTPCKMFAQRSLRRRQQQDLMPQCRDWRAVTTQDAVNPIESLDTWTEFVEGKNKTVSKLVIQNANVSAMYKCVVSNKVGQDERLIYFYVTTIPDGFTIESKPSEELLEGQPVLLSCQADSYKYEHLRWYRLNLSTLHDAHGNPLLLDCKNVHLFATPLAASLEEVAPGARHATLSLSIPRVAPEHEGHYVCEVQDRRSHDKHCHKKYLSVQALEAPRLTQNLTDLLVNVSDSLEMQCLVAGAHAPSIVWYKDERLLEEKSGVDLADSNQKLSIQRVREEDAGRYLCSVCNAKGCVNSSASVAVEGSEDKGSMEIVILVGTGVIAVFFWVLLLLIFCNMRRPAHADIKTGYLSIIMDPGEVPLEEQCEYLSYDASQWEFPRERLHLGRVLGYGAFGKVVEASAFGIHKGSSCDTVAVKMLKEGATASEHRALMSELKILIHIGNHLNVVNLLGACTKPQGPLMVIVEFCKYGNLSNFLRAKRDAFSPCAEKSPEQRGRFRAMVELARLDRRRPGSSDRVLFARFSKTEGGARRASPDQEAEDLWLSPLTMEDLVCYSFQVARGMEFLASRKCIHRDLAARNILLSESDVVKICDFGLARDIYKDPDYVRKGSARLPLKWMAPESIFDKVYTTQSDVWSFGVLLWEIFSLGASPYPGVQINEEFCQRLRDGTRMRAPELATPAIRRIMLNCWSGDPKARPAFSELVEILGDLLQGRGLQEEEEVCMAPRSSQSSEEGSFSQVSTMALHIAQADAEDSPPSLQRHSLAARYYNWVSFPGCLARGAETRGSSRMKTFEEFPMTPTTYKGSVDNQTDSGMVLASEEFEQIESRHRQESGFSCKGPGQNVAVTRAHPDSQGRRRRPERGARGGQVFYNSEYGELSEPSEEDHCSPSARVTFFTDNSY
Sequence of Tyrosine-protein kinase Fyn (Homo sapiens) (P06241 2-537 limits assumed): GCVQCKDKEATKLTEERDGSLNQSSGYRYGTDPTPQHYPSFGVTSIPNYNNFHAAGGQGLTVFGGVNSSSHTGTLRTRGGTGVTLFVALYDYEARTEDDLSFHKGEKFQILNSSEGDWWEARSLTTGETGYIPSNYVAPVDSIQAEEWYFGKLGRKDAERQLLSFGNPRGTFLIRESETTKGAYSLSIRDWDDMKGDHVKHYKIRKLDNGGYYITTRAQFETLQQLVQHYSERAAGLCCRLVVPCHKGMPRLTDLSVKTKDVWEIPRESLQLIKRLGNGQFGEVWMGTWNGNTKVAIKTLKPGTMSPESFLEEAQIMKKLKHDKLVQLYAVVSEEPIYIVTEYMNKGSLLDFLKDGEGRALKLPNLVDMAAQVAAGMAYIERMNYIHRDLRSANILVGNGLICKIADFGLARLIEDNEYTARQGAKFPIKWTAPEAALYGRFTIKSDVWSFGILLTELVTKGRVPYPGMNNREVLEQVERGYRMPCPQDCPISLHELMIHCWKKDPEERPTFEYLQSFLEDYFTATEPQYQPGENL

For `Nc1n[nH]c2nnc(-c3c(-c4ccccc4)nn4ccccc34)cc12`, the residual activity in test [1] is 23%; in [2], 67%; in [3] it was 28%; in test [4], 71%; in [5], 52%; in test [6], 67%. Besides, the residual activity was found to be 24% in test [7]; 99% in test [8]; 89% in test [9]; 83% in test [10]; 81% in [11]; 77% in [12]. The residual activity was found to be 30% in [13]; 89% in [14]; 49% in test [15]; 105% in [16]; 95% in [17]; 103% in test [18]. Further, the results for the residual activity in test [19] and in [20] were 95% and 97%, respectively.

Regarding `O=C1NC(=O)/C(=C/c2ccc3c(c2)OC(F)(F)O3)S1`, the residual activity in test [1] came to 83%; in test [2], 56%; in test [3], 72%; in test [4], 93%; in [5], 79%; in [6], 106%. The residual activity in test [7] was 87%; in test [8], 101%; in [9], 87%; in [10], 107%; in test [11], 93%; in test [12], 100%. The residual activity in test [13] was 92%; in [14], 93%; in test [15], 90%; in [16], 99%; in test [17], 98%; in test [18] it was 104%. The residual activity was 76% in test [19] and 89% in test [20].

For `Cc1cncc2cccc(S(=O)(=O)N3CCCN(C(=O)CN)C[C@H]3C)c12`, the residual activity in [1] is 51%; in test [2] it was 73%; in test [3], 78%; in [4], 93%; in test [5] it was 78%; in test [6] it was 82%. Moreover, the residual activity in test [7] was found to be 46%; in test [8] it was 68%; in test [9] it was 51%; in test [10], 79%; in [11] it was 28%; in [16], 94%.

In the case of `c1ccc(-c2n[nH]cc2-c2ccnc3ccccc23)nc1`, the residual activity came out at 10% in test [1]; 71% in test [2]; 76% in [3]; 94% in [4]; 22% in [5]; 43% in [6]. The residual activity in test [7] came out at 27%; in test [8] it was 103%; in test [9] it was 87%; in [10], 93%; in test [11], 87%; in test [14], 85%. The residual activity in test [16] came to 98%; in test [17], 105%; in test [18], 98%; in test [19], 101%; in test [20], 100%.

Take `N#CC(C#N)=C(N)/C(C#N)=C/c1ccc(O)cc1`: the residual activity in [1] stood at 95%; in test [2], 79%; in test [3], 86%; in test [5] it was 91%; in test [6], 84%; in test [7] it was 61%. The residual activity in test [9] came out at 95%; in test [10] it was 98%; in [11] it was 91%; in test [14], 83%; in [15], 88%; in test [16], 97%. Besides, the figures for the residual activity in test [17], in test [18] and in [19] were 99%, 91% and 78%, respectively.

As for `Cn1nc2c3c(cccc31)C(=O)c1ccccc1-2`, the residual activity in test [1] is 16%; in [2] it was 72%; in test [3] it was 51%; in [4] it was 65%; in [5], 3%; in test [6], 60%. Further, the residual activity in test [7] is 19%; in [8] it was 98%; in test [10] it was 92%; in test [11], 81%; in test [12] it was 86%; in test [13] it was 74%. The residual activity in [14] came to 108%; in test [15] it was 107%; in test [16] it was 105%; in test [17], 96%; in test [18] it was 79%; in test [19], 36%. Besides, the residual activity in test [20] turned out to be 90%.

Regarding `Cc1ccc(NC2=CC(=O)c3sc(C)nc3C2=O)cc1`, the residual activity in test [1] is 84%; in test [2], 96%; in test [3], 79%; in test [4] it was 82%; in [5], 93%; in [6], 86%. Moreover, the residual activity in test [8] is 99%; in test [9], 85%; in test [10], 84%; in [11], 89%; in [12], 119%; in [13], 106%. Further, the residual activity in test [14] amounted to 117%; in [15] it was 118%; in test [16] it was 100%; in test [17] it was 90%; in [18], 97%; in test [19], 98%. For the same molecule, the residual activity in test [20] is 92%.
